Results from PubChem BioAssay (Tox21).
Values without a mark were called inactive. Records with an inconclusive call do not appear. A call without a number means that no potency is given here. The source made the active and inactive calls. Unless noted, calls follow the shape of the dose curve; as a rule, active = well fitted curve in the direction sought with a large enough effect in the repeat runs; inconclusive = weak or mixed curves; inactive = no such curve, though single readings can be large; an effect the other way counts as inactive or inconclusive.

Experiments:
[1] = biological target: Thyrotropin-releasing hormone receptor (Homo sapiens) (UniProt P34981); assay: qHTS assay to identify small molecule agonists of the thyrotropin-releasing hormone receptor (TRHR) signaling pathway (AID 1346891; calls by dose curve; also: series mostly up to about 58 µM)
Sequence of Thyrotropin-releasing hormone receptor (Homo sapiens) (P34981 whole entry, looked up): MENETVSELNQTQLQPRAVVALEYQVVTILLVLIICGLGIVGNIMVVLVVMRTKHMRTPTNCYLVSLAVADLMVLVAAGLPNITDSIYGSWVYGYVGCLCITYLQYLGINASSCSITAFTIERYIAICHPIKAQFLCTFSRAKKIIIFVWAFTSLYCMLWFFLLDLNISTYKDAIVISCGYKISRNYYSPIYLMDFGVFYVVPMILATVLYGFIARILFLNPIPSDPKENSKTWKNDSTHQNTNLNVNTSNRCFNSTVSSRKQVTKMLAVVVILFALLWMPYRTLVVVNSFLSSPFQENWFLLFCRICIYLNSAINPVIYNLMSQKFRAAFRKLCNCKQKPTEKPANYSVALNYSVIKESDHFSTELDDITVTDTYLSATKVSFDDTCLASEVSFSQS
Outline: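 TRHR-expressing HEK293 cells were plated 18 h at 37 °C/5% CO2, loaded with calcium dye 2 h at 37 °C, then given compound in DMSO; fluorescence was read kinetically for 3 min at 1 s intervals.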

[2] = Human pregnane X receptor (PXR) small molecule agonists, qHTS cell viability counter screen (AID 1346977); also: nearly all actives have a fitted effect of over 50% in size; also: potency is read from the fitted curve at half-maximal effect
Outline: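 PXR-Luc HepG2 cells in medium with 5% charcoal-stripped FBS were pre-incubated 5hr, then exposed to compounds for 24hr at 37C. Viability was read in the same wells by CellTiter-Fluor fluorescence, reagent added after 23hr with a 1hr incubation.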

[3] = Caspase-3/7 induction in HepG2 cells by small molecules, qHTS assay (AID 1346978); also: nearly all actives have a fitted effect of over 15% in size
Outline: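 Wild-type HepG2 cells (2,000/well) were settled 5 h at 37 C, 5% CO2, then exposed to compounds in DMSO for 17 h. Caspase-3/7 activity was read by luminescence 30 min after adding Caspase-Glo 3/7 reagent at room temperature.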

[4] = Caspase-3/7 induction in CHO-K1 cells by small molecules, qHTS cell viability counter screen (AID 1346979); also: nearly all actives have a fitted effect of over 35% in size; also: potency is read from the fitted curve at half-maximal effect
Outline: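 Wild-type CHO-K1 cells were seeded at 1,500 per well, rested 5hr at 37 C, then exposed to compounds in DMSO. After 16hr, CellTiter-Fluor reagent was added and fluorescence read 1hr later as the viability measure.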

[5] = Caspase-3/7 induction in CHO-K1 cells by small molecules, qHTS assay (AID 1346980); also: nearly all actives have a fitted effect of over 15% in size
Outline: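 Wild-type cells were seeded at 1,500 per well and settled 5 hr at 37 C, 5% CO2, then exposed to DMSO-dissolved compounds for 17 hr. Caspase-Glo 3/7 reagent was added, and luminescence was read after 30min at room temperature.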

[6] = Caspase-3/7 induction in HepG2 cells by small molecules, qHTS cell viability counter screen (AID 1346981); also: nearly all actives have a fitted effect of over 30% in size; also: potency is read from the fitted curve at half-maximal effect
Outline: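 Viability determined by CellTiter-Fluor fluorescence in HepG2 wells also used for the luminescent Caspase-Glo 3/7 read. Compounds were present for 16 hr at 37 C, 5% CO2 before reagent addition.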

[7] = biological target: Nuclear receptor subfamily 1 group I member 2 (Homo sapiens) (UniProt O75469); assay: Human pregnane X receptor (PXR) small molecule agonists, qHTS assay (AID 1346982); also: nearly all actives have a fitted effect of over 35% in size; also: potency is read from the fitted curve at half-maximal effect
Sequence of Nuclear receptor subfamily 1 group I member 2 (Homo sapiens) (O75469 whole entry, looked up): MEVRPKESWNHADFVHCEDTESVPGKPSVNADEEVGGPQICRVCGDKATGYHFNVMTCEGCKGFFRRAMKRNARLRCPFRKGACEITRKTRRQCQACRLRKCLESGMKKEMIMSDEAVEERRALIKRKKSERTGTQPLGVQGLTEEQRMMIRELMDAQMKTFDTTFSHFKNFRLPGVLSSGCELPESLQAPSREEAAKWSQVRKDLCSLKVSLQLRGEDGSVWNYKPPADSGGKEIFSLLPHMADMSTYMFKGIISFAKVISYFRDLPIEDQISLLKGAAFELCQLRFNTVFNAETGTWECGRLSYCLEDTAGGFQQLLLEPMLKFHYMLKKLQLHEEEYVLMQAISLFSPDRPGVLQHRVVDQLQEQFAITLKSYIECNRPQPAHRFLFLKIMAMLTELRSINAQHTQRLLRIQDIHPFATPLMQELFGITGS
Outline: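 Compound-induced hPXR transactivation of a CYP3A4 luciferase reporter was scored in HepG2 PXR-Luc cells over 24 hr at 37 C, 5% CO2, by luminescence.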

[8] = biological target: Cytochrome P450 2D6 (Homo sapiens) (UniProt P10635); assay: Cytochrome P450 Family 2 Subfamily D Member 6 (CYP2D6) small molecule antagonists: luciferase reporter qHTS assay (AID 1671196); also: nearly all actives have a fitted effect of over 50% in size; also: potency is read from the fitted curve at half-maximal effect
Sequence of Cytochrome P450 2D6 (Homo sapiens) (P10635 whole entry, looked up): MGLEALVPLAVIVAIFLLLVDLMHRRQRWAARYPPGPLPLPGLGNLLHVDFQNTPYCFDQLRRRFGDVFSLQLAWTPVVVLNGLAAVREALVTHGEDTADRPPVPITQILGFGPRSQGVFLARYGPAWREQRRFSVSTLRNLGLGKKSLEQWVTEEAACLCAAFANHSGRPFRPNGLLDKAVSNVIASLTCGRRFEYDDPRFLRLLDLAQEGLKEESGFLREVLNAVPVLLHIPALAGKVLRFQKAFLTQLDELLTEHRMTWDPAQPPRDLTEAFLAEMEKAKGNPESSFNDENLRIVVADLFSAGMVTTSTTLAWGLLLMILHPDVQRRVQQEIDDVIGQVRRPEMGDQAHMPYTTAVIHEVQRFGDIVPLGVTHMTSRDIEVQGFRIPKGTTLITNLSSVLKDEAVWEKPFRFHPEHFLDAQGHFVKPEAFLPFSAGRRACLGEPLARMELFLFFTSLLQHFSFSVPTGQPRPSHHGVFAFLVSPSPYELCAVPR
Outline: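 Each well received CYP2D6 with its proluciferin substrate and chemical, sat 10 min, then got NADPH regeneration solution for 1 h at room temperature. Luminescence in RLU served as the activity measure.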

[9] = biological target: Cytochrome P450 2C19 (Homo sapiens) (UniProt P33261); assay: Cytochrome P450 Family 2 Subfamily C Member 19 (CYP2C19) small molecule antagonists: luciferase reporter qHTS assay (AID 1671197); also: nearly all actives have a fitted effect of over 65% in size; also: potency is read from the fitted curve at half-maximal effect
Sequence of Cytochrome P450 2C19 (Homo sapiens) (P33261 whole entry, looked up): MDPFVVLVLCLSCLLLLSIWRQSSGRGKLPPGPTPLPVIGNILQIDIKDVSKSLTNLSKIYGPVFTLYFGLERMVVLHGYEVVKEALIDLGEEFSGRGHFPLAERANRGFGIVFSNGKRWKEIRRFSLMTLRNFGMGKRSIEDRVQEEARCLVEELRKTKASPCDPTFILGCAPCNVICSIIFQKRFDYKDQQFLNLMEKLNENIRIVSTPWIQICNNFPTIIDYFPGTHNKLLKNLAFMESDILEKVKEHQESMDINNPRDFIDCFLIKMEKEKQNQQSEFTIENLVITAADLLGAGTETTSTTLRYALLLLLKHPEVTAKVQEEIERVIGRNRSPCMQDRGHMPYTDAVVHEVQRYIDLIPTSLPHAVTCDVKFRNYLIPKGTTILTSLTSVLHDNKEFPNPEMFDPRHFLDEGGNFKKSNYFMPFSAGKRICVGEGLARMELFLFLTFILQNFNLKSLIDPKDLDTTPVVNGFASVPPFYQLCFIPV
Outline: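 Relative luminescence units recorded 20 min after the detection reagent stopped a 1 h, 37C CYP2C19 reaction on proluciferin substrate, which was started by NADPH regeneration following 10 min room-temperature compound preincubation; ketoconazole positive control.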

[10] = biological target: Cytochrome P450 2C9 (Homo sapiens) (UniProt P11712); assay: Cytochrome P450 Family 2 Subfamily C Member 9 (CYP2C9) small molecule antagonists: luciferase reporter qHTS assay (AID 1671198); also: nearly all actives have a fitted effect of over 50% in size; also: potency is read from the fitted curve at half-maximal effect
Sequence of Cytochrome P450 2C9 (Homo sapiens) (P11712 whole entry, looked up): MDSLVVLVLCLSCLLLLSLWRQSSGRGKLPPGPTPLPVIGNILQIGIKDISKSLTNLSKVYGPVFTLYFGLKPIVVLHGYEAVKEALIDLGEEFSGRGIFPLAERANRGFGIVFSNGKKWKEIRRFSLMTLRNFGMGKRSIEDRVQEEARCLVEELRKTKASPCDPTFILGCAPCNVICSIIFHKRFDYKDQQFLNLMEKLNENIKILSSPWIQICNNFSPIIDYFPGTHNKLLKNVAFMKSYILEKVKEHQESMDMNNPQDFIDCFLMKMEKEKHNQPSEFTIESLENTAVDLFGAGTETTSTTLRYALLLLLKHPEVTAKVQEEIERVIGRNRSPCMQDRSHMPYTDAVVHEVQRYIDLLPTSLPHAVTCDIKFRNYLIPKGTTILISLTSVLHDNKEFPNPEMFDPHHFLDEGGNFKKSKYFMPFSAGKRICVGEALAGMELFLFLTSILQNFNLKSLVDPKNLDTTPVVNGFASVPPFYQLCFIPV
Outline: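 CYP2C9 activity was measured with a P450-Glo proluciferin substrate. Enzyme–substrate mix was held with compound for 10 min at room temperature, then NADPH regeneration solution was added for 1 h at 37C. Luciferin product was read as luminescence.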

[11] = biological target: Cytochrome P450 1A2 (Homo sapiens) (UniProt P05177); assay: Cytochrome P450 Family 1 Subfamily A Member 2 (CYP1A2) small molecule antagonists: luciferase reporter qHTS assay (AID 1671199); also: nearly all actives have a fitted effect of over 50% in size; also: potency is read from the fitted curve at half-maximal effect
Sequence of Cytochrome P450 1A2 (Homo sapiens) (P05177 whole entry, looked up): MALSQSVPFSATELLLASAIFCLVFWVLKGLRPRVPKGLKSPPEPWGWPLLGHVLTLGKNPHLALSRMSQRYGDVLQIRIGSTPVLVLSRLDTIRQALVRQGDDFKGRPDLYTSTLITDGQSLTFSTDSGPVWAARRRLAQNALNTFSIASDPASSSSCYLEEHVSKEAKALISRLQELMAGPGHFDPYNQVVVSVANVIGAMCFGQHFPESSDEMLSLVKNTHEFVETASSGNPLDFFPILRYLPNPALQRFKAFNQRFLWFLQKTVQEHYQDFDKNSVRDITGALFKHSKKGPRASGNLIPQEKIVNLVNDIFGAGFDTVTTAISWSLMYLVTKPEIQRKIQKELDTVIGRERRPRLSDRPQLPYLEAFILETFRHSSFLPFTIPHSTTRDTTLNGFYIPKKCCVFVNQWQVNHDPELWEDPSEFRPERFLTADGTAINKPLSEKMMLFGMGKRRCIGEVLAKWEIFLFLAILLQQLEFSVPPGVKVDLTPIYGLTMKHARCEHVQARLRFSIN
Outline: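 Enzymatic CYP1A2 assay, human, luminescent: 10 min compound–enzyme–substrate preincubation, 1 h NADPH-dependent turnover, 20 min detection step, room temperature throughout. Reduced light indicates lower CYP1A2 activity.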

[12] = biological target: Voltage-gated inwardly rectifying potassium channel KCNH2 (Homo sapiens) (UniProt Q12809); assay: Human Ether-a-go-go-Related Gene (hERG) channel small molecule antagonists: fluorescence cell-based qHTS assay (AID 1671200)
Sequence of Voltage-gated inwardly rectifying potassium channel KCNH2 (Homo sapiens) (Q12809 whole entry, looked up): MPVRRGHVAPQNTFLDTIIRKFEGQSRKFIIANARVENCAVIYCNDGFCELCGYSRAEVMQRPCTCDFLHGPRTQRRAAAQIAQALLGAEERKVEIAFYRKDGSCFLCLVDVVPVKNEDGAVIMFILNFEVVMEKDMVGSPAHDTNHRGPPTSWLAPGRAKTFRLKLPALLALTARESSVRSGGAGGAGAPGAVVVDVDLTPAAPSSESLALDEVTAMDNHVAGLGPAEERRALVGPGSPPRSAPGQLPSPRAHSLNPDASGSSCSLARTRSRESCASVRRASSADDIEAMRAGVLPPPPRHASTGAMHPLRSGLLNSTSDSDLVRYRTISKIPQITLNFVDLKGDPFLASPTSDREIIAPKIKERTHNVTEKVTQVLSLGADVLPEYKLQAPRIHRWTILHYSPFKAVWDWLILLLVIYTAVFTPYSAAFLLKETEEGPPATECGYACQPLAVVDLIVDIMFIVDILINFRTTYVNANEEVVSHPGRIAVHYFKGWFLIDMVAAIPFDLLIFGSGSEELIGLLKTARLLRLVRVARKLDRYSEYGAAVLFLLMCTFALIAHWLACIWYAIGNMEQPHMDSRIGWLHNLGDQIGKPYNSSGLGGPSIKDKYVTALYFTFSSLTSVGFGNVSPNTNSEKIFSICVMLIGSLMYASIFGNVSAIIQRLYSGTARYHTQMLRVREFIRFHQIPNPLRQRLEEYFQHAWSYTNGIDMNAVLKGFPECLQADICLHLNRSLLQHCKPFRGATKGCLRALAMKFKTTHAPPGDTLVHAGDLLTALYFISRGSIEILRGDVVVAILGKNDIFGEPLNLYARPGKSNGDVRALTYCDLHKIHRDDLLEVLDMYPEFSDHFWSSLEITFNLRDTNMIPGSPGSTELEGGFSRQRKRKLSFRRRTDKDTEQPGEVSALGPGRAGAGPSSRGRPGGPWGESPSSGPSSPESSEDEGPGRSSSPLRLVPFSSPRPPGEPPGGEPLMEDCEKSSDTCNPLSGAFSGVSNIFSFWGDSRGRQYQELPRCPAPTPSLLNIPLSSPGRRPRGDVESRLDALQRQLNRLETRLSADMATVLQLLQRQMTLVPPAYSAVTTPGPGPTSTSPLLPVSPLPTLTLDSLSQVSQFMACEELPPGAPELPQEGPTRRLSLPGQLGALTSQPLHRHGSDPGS
Outline: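 U2OS cells expressing the channel were plated at 1000 cells/well, incubated overnight at 37 C, then loaded with FluxOR II thallium-sensitive dye for 1 h at room temperature in the dark, with a further 10 min at room temperature before stimulation.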

[13] = biological target: Cytochrome P450 3A4 (Homo sapiens) (UniProt P08684); assay: Cytochrome P450 Family 3 Subfamily A Member 4 (CYP3A4) small molecule antagonists: luciferase reporter qHTS assay (AID 1671201); also: nearly all actives have a fitted effect of over 50% in size; also: potency is read from the fitted curve at half-maximal effect
Sequence of Cytochrome P450 3A4 (Homo sapiens) (P08684 whole entry, looked up): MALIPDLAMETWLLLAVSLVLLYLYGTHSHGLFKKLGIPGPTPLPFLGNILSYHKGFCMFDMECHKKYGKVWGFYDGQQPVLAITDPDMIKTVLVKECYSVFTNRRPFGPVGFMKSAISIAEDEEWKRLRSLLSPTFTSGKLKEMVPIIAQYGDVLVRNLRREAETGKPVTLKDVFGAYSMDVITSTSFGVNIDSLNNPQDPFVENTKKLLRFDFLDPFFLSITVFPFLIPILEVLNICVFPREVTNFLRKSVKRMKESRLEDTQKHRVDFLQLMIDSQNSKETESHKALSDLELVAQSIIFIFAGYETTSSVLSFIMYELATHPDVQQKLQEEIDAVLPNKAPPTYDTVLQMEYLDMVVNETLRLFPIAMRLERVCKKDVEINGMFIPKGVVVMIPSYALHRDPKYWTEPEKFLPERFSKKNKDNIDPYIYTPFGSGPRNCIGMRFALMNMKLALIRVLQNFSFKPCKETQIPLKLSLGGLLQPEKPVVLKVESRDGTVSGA
Outline: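 P450-Glo CYP3A4 system with proluciferin substrate; compounds preincubated 10 min RT with enzyme-substrate mix, then NADPH regeneration added for 1 h RT. Detection reagent 20 min, luminescence read as relative luminescence units.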

Structure (SMILES)	outcome [1]	Potency [2]	Potency [3]	Potency [4]	Potency [5]	Potency [6]	Potency [7]	Potency [8]	Potency [9]	Potency [10]	Potency [11]	Potency [12]	Potency [13]
O=C(O)c1ccccc1[N+](=O)[O-]	inactive	inactive	inactive	inactive	inactive	inactive	inactive	inactive	inactive	inactive	inactive	inactive	inactive
Cc1cc(C)n(CO)n1	inactive	inactive	inactive	inactive	inactive	inactive	inactive	inactive	inactive	inactive	inactive	inactive	inactive
CCCCCCC/C=C/C=O	inactive	inactive	inactive	inactive	inactive	inactive	inactive	39.9 µM (active)	79.6 µM (active)			inactive	inactive
OCCOc1cccc(OCCO)c1	inactive	inactive	inactive	inactive	inactive	inactive	inactive	inactive	inactive	inactive		inactive	inactive
CC(C)CC(C)(C)C	inactive	inactive	inactive	inactive	inactive	inactive	inactive	36.9 µM (active)	20.8 µM (active)	36.9 µM (active)	7.37 µM (active)		32.9 µM (active)
O=P(c1ccccc1)(c1ccccc1)c1ccccc1	inactive	inactive	inactive	inactive	inactive	inactive	27.3 µM (active)	inactive	5.64 µM (active)	6.33 µM (active)		inactive	
Cc1ccc2c(Cl)cc(Cl)c(O)c2n1	inactive	inactive	inactive	inactive	inactive	inactive	inactive	inactive	inactive	inactive		inactive	
CCCCC(CC)COCCC#N (centres undefined)	inactive	inactive	inactive	inactive	inactive	inactive	inactive	inactive	inactive		inactive	inactive	inactive
CC(=O)S[C@H](C(=O)N[C@H]1Cc2ccccc2[C@H]2CCC[C@@H](C(=O)O)N2C1=O)C(C)C	inactive	inactive	inactive	inactive	inactive	inactive	inactive	inactive	inactive		inactive	inactive	inactive
Nc1nc(Cl)nc2c1ncn2[C@H]1C[C@H](O)[C@@H](CO)O1	inactive	inactive	inactive	inactive	inactive	inactive	1.71 µM (active)	inactive	inactive		28.1 µM (active)	inactive	inactive
CC(=O)Oc1cccc2c1C(=O)c1c(OC(C)=O)cc(C(=O)O)cc1C2=O	inactive	29.8 µM (active)	inactive	29.8 µM (active)	inactive	29.8 µM (active)	inactive	inactive	inactive		inactive		inactive
CC(=O)Nc1ccn(C2COC(COC(=O)c3ccccc3)O2)c(=O)n1 (centres undefined)	inactive	inactive	inactive	inactive	inactive	inactive	inactive	inactive	inactive		24.5 µM (active)	inactive	inactive
OCC(O)c1ccccc1 (centres undefined)	inactive	inactive	inactive	inactive	inactive	inactive	inactive	inactive	inactive	inactive		inactive	inactive
O=c1[nH][nH]c2ccccc12	inactive	inactive	inactive	inactive	inactive	inactive	inactive	inactive	81.2 µM (active)		10.2 µM (active)	inactive	32.3 µM (active)
CCC1=C(C)CN(C(=O)NCCc2ccc(S(=O)(=O)NC(=O)NC3CCC(C)CC3)cc2)C1=O (centres undefined)	inactive	inactive	inactive	inactive	inactive	inactive	inactive	inactive	inactive		inactive	inactive	inactive
CCc1cnc(C(=O)O)c(C(=O)O)c1	inactive	inactive	inactive	inactive	inactive	inactive	inactive	inactive	inactive		inactive	inactive	inactive
NCCOCCOCCN	inactive	inactive	inactive	inactive	inactive	inactive	inactive	25.2 µM (active)	inactive	inactive		inactive	inactive
CC(C)Cc1nccs1	inactive	inactive	inactive	inactive	inactive	inactive	inactive	12.9 µM (active)	40.7 µM (active)			inactive	inactive
C=CC(C)CCC=C(C)C (centres undefined)	inactive	inactive	inactive	inactive	inactive	inactive	inactive	inactive	inactive	inactive		inactive	inactive
Clc1ccccc1-c1nc(-c2ccncc2)no1	inactive	inactive	inactive	inactive	inactive	inactive	5.31 µM (active)	13.8 µM (active)	0.977 µM (active)		0.512 µM (active)	inactive	30.9 µM (active)
C=CC(=O)OCCCCCCCCCC	inactive	inactive	inactive	inactive	inactive	inactive	inactive	inactive	inactive	inactive	inactive		inactive
